# Laboratory results taken from article PMC11062922 (Nature Chemical Biology, 2023).
# How the values were obtained:
# [1] = tested on: AURKA; settings: compound concentrations:3nM, 10nM, 30nM, 100nM, 300nM, 1000nM, 3000nM, 30000nM,R2:0.99130699388271104,slope:0.94634188293278299,EC50 Standard Error, by the legend:Standard error of the EC50 estimation as provided by the drc package.
# [2] = tested on: AURKB; settings: compound concentrations:3nM, 10nM, 30nM, 100nM, 300nM, 1000nM, 3000nM, 30000nM,R2:0.99833060468955204,slope:0.90064720888108796,EC50 Standard Error, by the legend:Standard error of the EC50 estimation as provided by the drc package.
# [3] = tested on: BCR; settings: compound concentrations:3nM, 10nM, 30nM, 100nM, 300nM, 1000nM, 3000nM, 30000nM,R2:0.97560136182595103,slope:1.05645406378656,EC50 Standard Error, by the legend:Standard error of the EC50 estimation as provided by the drc package.
# [4] = tested on: BMP2K; settings: compound concentrations:3nM, 10nM, 30nM, 100nM, 300nM, 1000nM, 3000nM, 30000nM,R2:0.98755156955359502,slope:1.4167647234137799,EC50 Standard Error, by the legend:Standard error of the EC50 estimation as provided by the drc package.
# [5] = tested on: BMPR2; settings: compound concentrations:3nM, 10nM, 30nM, 100nM, 300nM, 1000nM, 3000nM, 30000nM,R2:0.93324573239730002,slope:2.2231806087315,EC50 Standard Error, by the legend:Standard error of the EC50 estimation as provided by the drc package.
# [6] = tested on: CCNH; settings: compound concentrations:3nM, 10nM, 30nM, 100nM, 300nM, 1000nM, 3000nM, 30000nM,R2:0.984368608654974,slope:1.5961170242536,EC50 Standard Error, by the legend:Standard error of the EC50 estimation as provided by the drc package.
# [7] = tested on: CHEK1; settings: compound concentrations:3nM, 10nM, 30nM, 100nM, 300nM, 1000nM, 3000nM, 30000nM,R2:0.99154934454702504,slope:1.2455496028398201,EC50 Standard Error, by the legend:Standard error of the EC50 estimation as provided by the drc package.
# [8] = tested on: EPHA1; settings: compound concentrations:3nM, 10nM, 30nM, 100nM, 300nM, 1000nM, 3000nM, 30000nM,R2:0.96586410409124401,slope:0.42399886433003398,EC50 Standard Error, by the legend:Standard error of the EC50 estimation as provided by the drc package.
# [9] = tested on: EPHA7; settings: compound concentrations:3nM, 10nM, 30nM, 100nM, 300nM, 1000nM, 3000nM, 30000nM,R2:0.88780253900259998,slope:1.37394463734268,EC50 Standard Error, by the legend:Standard error of the EC50 estimation as provided by the drc package.
# [10] = tested on: FER; settings: compound concentrations:3nM, 10nM, 30nM, 100nM, 300nM, 1000nM, 3000nM, 30000nM,R2:0.99765697857562097,slope:1.03588430141815,EC50 Standard Error, by the legend:Standard error of the EC50 estimation as provided by the drc package.
# [11] = tested on: FLT3; settings: compound concentrations:3nM, 10nM, 30nM, 100nM, 300nM, 1000nM, 3000nM, 30000nM,R2:0.96575906270431899,slope:1.4210084972678201,EC50 Standard Error, by the legend:Standard error of the EC50 estimation as provided by the drc package.
# [12] = tested on: FLT4; settings: compound concentrations:3nM, 10nM, 30nM, 100nM, 300nM, 1000nM, 3000nM, 30000nM,R2:0.97672359479992199,slope:1.0836870062150401,EC50 Standard Error, by the legend:Standard error of the EC50 estimation as provided by the drc package.
# [13] = tested on: INCENP; settings: compound concentrations:3nM, 10nM, 30nM, 100nM, 300nM, 1000nM, 3000nM, 30000nM,R2:0.98280014886482903,slope:1.1847745210473,EC50 Standard Error, by the legend:Standard error of the EC50 estimation as provided by the drc package.
# [14] = tested on: IRAK4; settings: compound concentrations:3nM, 10nM, 30nM, 100nM, 300nM, 1000nM, 3000nM, 30000nM,R2:0.93116388715812703,slope:1.4824347437463801,EC50 Standard Error, by the legend:Standard error of the EC50 estimation as provided by the drc package.
# [15] = tested on: ADCK1; settings: compound concentrations:3nM, 10nM, 30nM, 100nM, 300nM, 1000nM, 3000nM, 30000nM,R2:0.94101841538293196,slope:0.49878905871205997,EC50 Standard Error, by the legend:Standard error of the EC50 estimation as provided by the drc package.
# [16] = tested on: CSNK2A1;CSNK2A3; settings: compound concentrations:3nM, 10nM, 30nM, 100nM, 300nM, 1000nM, 3000nM, 30000nM,R2:0.95393018675228303,slope:1.4690097586887201,EC50 Standard Error, by the legend:Standard error of the EC50 estimation as provided by the drc package.
# [17] = tested on: CSNK2A2; settings: compound concentrations:3nM, 10nM, 30nM, 100nM, 300nM, 1000nM, 3000nM, 30000nM,R2:0.98972333089258602,slope:1.29833762231974,EC50 Standard Error, by the legend:Standard error of the EC50 estimation as provided by the drc package.
# [18] = tested on: CSNK2B; settings: compound concentrations:3nM, 10nM, 30nM, 100nM, 300nM, 1000nM, 3000nM, 30000nM,R2:0.92635600361285697,slope:3.98443256783656,EC50 Standard Error, by the legend:Standard error of the EC50 estimation as provided by the drc package.
# [19] = tested on: EIF3J; settings: compound concentrations:3nM, 10nM, 30nM, 100nM, 300nM, 1000nM, 3000nM, 30000nM,R2:0.88928942104591402,slope:1.5975809400026999,EC50 Standard Error, by the legend:Standard error of the EC50 estimation as provided by the drc package.
# [20] = tested on: IRAK3; settings: compound concentrations:3nM, 10nM, 30nM, 100nM, 300nM, 1000nM, 3000nM, 30000nM,R2:0.92660925835613905,slope:0.92534849669637798,EC50 Standard Error, by the legend:Standard error of the EC50 estimation as provided by the drc package.
substance,measurement,setting,value
TAK659,EC50,[1],1280 nM
same,Kd,[1]; read-out: apparent Kd,590 nM
same,EC50,[2],161 nM
same,Kd,[2]; read-out: apparent Kd,86.7 nM
same,EC50,[3],1020 nM
same,Kd,[3]; read-out: apparent Kd,528 nM
same,EC50,[4],537 nM
same,Kd,[4]; read-out: apparent Kd,456 nM
same,EC50,[5],325 nM
same,Kd,[5]; read-out: apparent Kd,257 nM
same,EC50,[6],1730 nM
same,Kd,[6]; read-out: apparent Kd,1580 nM
same,EC50,[7],149 nM
same,Kd,[7]; read-out: apparent Kd,133 nM
same,EC50,[8],2910 nM
same,Kd,[8]; read-out: apparent Kd,1000 nM
same,EC50,[9],810 nM
same,Kd,[9]; read-out: apparent Kd,617 nM
same,EC50,[10],316 nM
same,Kd,[10]; read-out: apparent Kd,202 nM
same,EC50,[11],507 nM
same,Kd,[11]; read-out: apparent Kd,313 nM
same,EC50,[12],564 nM
same,Kd,[12]; read-out: apparent Kd,308 nM
same,EC50,[13],150 nM
same,Kd,[13]; read-out: apparent Kd,150 nM
same,EC50,[14],718 nM
same,Kd,[14]; read-out: apparent Kd,675 nM
Entospletinib,EC50,[15],16400 nM
same,Kd,[15]; read-out: apparent Kd,10500 nM
same,EC50,[16],1590 nM
same,Kd,[16]; read-out: apparent Kd,1590 nM
same,EC50,[17],1310 nM
same,Kd,[17]; read-out: apparent Kd,1310 nM
same,EC50,[18],941 nM
same,Kd,[18]; read-out: apparent Kd,941 nM
same,EC50,[19],1610 nM
same,Kd,[19]; read-out: apparent Kd,1610 nM
same,EC50,[20],4710 nM
same,Kd,[20]; read-out: apparent Kd,2030 nM
